In PubChem BioAssay (NCI):
About 83,000 compounds went through this panel and 20% of them were active in at least one assay; those are over-represented in the sample as a whole.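 48-hour exposure, single concentration, 96-well plates; percent growth endpoint where 0 means no net growth. Active: below 10.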 The source made the active and inactive calls.

How the values were obtained:
Test in all cases: NCI-60 one-dose screen, 48 h (100 = growth as untreated, 0 = no growth, -100 = all killed)
HOP-92 NSCLC = details: 10 µM
K-562 leukemia = details: 10 µM
MDA-MB-231 breast = details: 10 µM
RXF 393 renal = details: 10 µM
SK-MEL-5 melanoma = details: 10 µM
LOX IMVI melanoma = details: 10 µM
EKVX NSCLC = details: 10 µM
CCRF-CEM leukemia = details: 10 µM
MOLT-4 leukemia = details: 10 µM
SR leukemia = details: 10 µM
HS 578T breast = details: 10 µM
SW-620 colon = details: 10 µM
HCC-2998 colon = details: 10 µM
KM12 colon = details: 10 µM
MDA-MB-468 breast = details: 10 µM unless noted
NCI-H23 lung = details: 10 µM
OVCAR-4 ovarian = details: 10 µM
UO-31 renal = details: 10 µM

Measured: growth

COc1ccc2cc([C@H](C)C(=O)[Se]CCC#N)ccc2c1
active: HOP-92 NSCLC -82.1% | K-562 leukemia 4.12% | MDA-MB-231 breast -59.9% | RXF 393 renal -82.3% | SK-MEL-5 melanoma -70.4% | LOX IMVI melanoma -66.6% | EKVX NSCLC -83.7% | CCRF-CEM leukemia 7.91% | MOLT-4 leukemia 5.75% | SR leukemia 0.13% | HS 578T breast -10.2% | SW-620 colon -22.9% | KM12 colon 5.84% | MDA-MB-468 breast -56.6%
inactive: HCC-2998 colon 10.1%

COCCOCCOCCOc1ccc(-n2cc(-c3ccc(O[C@H]4O[C@@H]5OC6(C)CC[C@H]7[C@H](C)CC[C@@H]([C@H]4C)[C@@]57OO6)cc3)nn2)cc1
inactive: NCI-H23 lung 27.2% | HOP-92 NSCLC 83.2% | K-562 leukemia 28.6% | MDA-MB-231 breast 79.9% | RXF 393 renal 69.4% | LOX IMVI melanoma 36.1% | EKVX NSCLC 26.7% | CCRF-CEM leukemia 53.7% | MOLT-4 leukemia 21.2% | SR leukemia 33.8% | OVCAR-4 ovarian 28.8% | HS 578T breast 43.9% | SW-620 colon 27.7% | HCC-2998 colon 59.2% | KM12 colon 31.6% | MDA-MB-468 breast 13.3%

C[C@H]1[C@H](OC(=O)CCC(=O)N(CCCc2cn(-c3ccc(CN4CCOCC4)cc3)nn2)CCNc2ccnc3cc(Cl)ccc23)O[C@@H]2OC3(C)CC[C@H]4[C@H](C)CC[C@@H]1[C@@]24OO3
inactive: NCI-H23 lung 45.3% | MDA-MB-231 breast 42.5% | OVCAR-4 ovarian 45.9% | SW-620 colon 25.5% | HCC-2998 colon 40.1% | KM12 colon 24.7% | MDA-MB-468 breast 29%
active: HOP-92 NSCLC -9.61% | K-562 leukemia 4.56% | RXF 393 renal 7.45% | LOX IMVI melanoma 7.19% | CCRF-CEM leukemia 8.19% | MOLT-4 leukemia -4.26% | SR leukemia -17.8% | HS 578T breast 9.17%

C#CCCCN(CCNc1ccnc2cc(Cl)ccc12)C(=O)CCC(=O)O[C@@H]1O[C@@H]2OC3(C)CC[C@H]4[C@H](C)CC[C@@H]([C@H]1C)[C@@]24OO3
active: LOX IMVI melanoma -40.9% | MOLT-4 leukemia -4.65% | SR leukemia -21.9% | MDA-MB-468 breast -3.36%
inactive: NCI-H23 lung 35.7% | HOP-92 NSCLC 27.3% | K-562 leukemia 13% | MDA-MB-231 breast 64.2% | RXF 393 renal 34.3% | CCRF-CEM leukemia 24.4% | OVCAR-4 ovarian 41.3% | HS 578T breast 44.1% | SW-620 colon 33.2% | HCC-2998 colon 20.7% | KM12 colon 27.7%

COc1cc(OC)c(/C=C/C(=O)c2nc3ccccc3n2Cc2ccc(F)cc2)c(OC)c1
inactive: NCI-H23 lung 89% | HOP-92 NSCLC 50.2% | K-562 leukemia 81.9% | RXF 393 renal 33.7% | EKVX NSCLC 73.5% | UO-31 renal 82.7% | CCRF-CEM leukemia 64.5% | MOLT-4 leukemia 44.7% | SR leukemia 74.3% | HCC-2998 colon 105% | KM12 colon 91.4% | MDA-MB-468 breast 80.1%

CC[C@]12C=CCN3CC[C@@]4(c5ccc(OC)cc5N(C)[C@H]4[C@@](O)(C(=O)OC)[C@@H]1OC(=O)CCCC[P+](c1ccc(OC)cc1)(c1ccc(OC)cc1)c1ccc(OC)cc1)[C@@H]32
active: NCI-H23 lung -90.7% | HOP-92 NSCLC -74.5% | K-562 leukemia 1.01% | MDA-MB-231 breast -97.4% | RXF 393 renal -90.4% | LOX IMVI melanoma -96.4% | EKVX NSCLC -59.7% | CCRF-CEM leukemia -59.1% | MOLT-4 leukemia -26.2% | OVCAR-4 ovarian -37.7% | HS 578T breast -67.5% | SW-620 colon -88.7% | HCC-2998 colon -88.4% | KM12 colon -68.8% | MDA-MB-468 breast -92.7%
inactive: UO-31 renal 15.5% | SR leukemia 23.2%
